Data from PubChem BioAssay AID1376 (SRMLSC, 2008).
The campaign covered roughly 220,000 compounds. About 530 (0.24%) were called active. The full list was thinned out, with actives kept by preference. Results with a measured potency or affinity are listed apart. Unmarked numbers belong to inactive results. Cut-off read from the data, not from the text of the source: active = inhibition above about 13%; inconclusive = no clear call, values can overlap the other calls; inactive = below that.

Each compound was assayed against Bifunctional protein GlmU (Mycobacterium tuberculosis (strain ATCC 25618 / H37Rv)) (UniProt P9WMN3) (assay: inhibition of mycobacterial GlmU enzyme – biochemical, glucosamine-1-phosphate acetyltransferase (AID 1376;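 note: 0% = complete reaction with vehicle and 100% = reaction without substrate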)). Details: M. tuberculosis GlmU acetyltransferase enzyme assay; active compounds read high;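 tested at 30 µM in the primary screen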.
Chain of Bifunctional protein GlmU (Mycobacterium tuberculosis (strain ATCC 25618 / H37Rv)) (P9WMN3 whole entry, looked up): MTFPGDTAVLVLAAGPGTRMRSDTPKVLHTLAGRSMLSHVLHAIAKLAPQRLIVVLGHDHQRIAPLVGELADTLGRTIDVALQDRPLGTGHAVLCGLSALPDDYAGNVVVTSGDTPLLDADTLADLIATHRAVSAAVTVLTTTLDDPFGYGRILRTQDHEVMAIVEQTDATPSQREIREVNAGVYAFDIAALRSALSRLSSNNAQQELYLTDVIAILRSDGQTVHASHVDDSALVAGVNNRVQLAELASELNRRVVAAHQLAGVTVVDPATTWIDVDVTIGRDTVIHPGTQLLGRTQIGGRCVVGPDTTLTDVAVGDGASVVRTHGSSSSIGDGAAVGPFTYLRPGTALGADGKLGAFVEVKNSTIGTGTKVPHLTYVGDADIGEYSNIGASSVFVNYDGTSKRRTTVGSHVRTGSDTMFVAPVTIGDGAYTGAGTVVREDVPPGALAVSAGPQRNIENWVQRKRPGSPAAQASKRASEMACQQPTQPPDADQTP

Compound | inhibition
COc1ccc2[nH]c3c(N4CCc5ccccc5C4)ncnc3c2c1 | 0.43%
CCOc1ccccc1CNc1ccc(O)cc1 | 12.9% (active)
O=C(CSc1ccc(Cl)cc1)NN=C1CCCCCC1 | 0.28%
COc1ccc(C2C(C(C)=O)=C(O)C(=O)N2c2nccs2)c(OC)c1 (stereo not given) | 0.3%
O=C(O)c1cc(-c2ccc(/C=C3\NC(=O)N(c4ccccc4)C3=O)o2)ccc1Cl | 13.6% (active)
CCOC(=O)N1CCN(c2c(NCc3ccc(N(C)C)cc3)c(=O)c2=O)CC1 | -1.67%
O=C(NC(Oc1ccccc1)C(Cl)(Cl)Cl)c1ccccc1 (stereo not given) | 2.49%
CCS(=O)(=O)N1CCN(CC(=O)NC2CCCCC2)CC1 | 2.03%
COc1ccc(OCCC(=O)OCc2c(C)noc2C)cc1 | 3.9%
COC(=O)c1cc(C#N)c(Oc2ccccc2)nc1C | 0.33%
C/C(=C\c1ccccc1)CN1CCN(c2ccccc2)CC1 | 2.64%
Oc1ccc(/C=N/NC(=S)Nc2cccnc2)c(O)c1 | 3.56%
O=C(CN1C(=O)NC2(CCCC2)C1=O)Nc1cccc(-c2nnc3n2CCCCC3)c1 | -0.57%
CC(C)CC(OC(=O)c1ccco1)C(=O)NC1CCCCC1 (stereo not given) | 14.8% (active)
Cc1nn(Cc2ccc(Cl)cc2)c(=O)n1N(C)c1ncc(C(F)(F)F)cc1Cl | -1.59%
Cc1cc(-c2ccccc2C(=O)NCc2ccccc2)on1 | 2.22%
COc1nc(OC)nc(Oc2ccc(Cl)cc2[N+](=O)[O-])n1 | -2.5%
O=C(/C=C/c1ccco1)NC(=S)Nc1cccc(-c2nc3ccccc3s2)c1 | -0.02%
CCC(C)(NC(=O)Cc1c[nH]c2ccccc12)C(=O)NC1CCCCC1 (stereo not given) | 0.49%
COc1ccccc1OCC(O)Cn1c(Br)nc2c1c(=O)[nH]c(=O)n2C (stereo not given) | 13.5% (active)

Compound | inhibition
N#Cc1ccccc1NC1=CC(=O)CCC1 | -6.37%
CC1CC(C)CN(C(=O)Cn2c(=O)n(CCCCC(=O)NCc3ccco3)c(=O)c3ccccc32)C1 (stereo not given) | 4.18%
COc1cc(/C=C2\SC(=Nc3ccc(O)cc3)NC2=O)cc(OC)c1O | 69.2% (active)
CCOC(=O)/C(=N/Nc1ccccc1OC)N1CCCc2ccccc21 | 3.21%
CC(=O)Nc1ccc(/C=C(\C#N)C(=O)NC2CCCCC2C)cc1 (stereo not given) | 3.98%
COc1ccc(C)cc1-n1nnnc1SCC(=O)Nc1cc(C)on1 | 4.65%
O=C(O)Cn1cc(/C=c2/sc3nc4ccccc4n3c2=O)c2ccccc21 | -3.15%
O=C(O)C1Nc2ccc(OC(F)(F)F)cc2C2C=CCC12 (stereo not given) | 13.1% (active)
Cc1cc(C)n(-c2ccc(C(=O)OCC(=O)Nc3ccc(S(=O)(=O)N4CCCCC4)cc3)cc2)n1 | 0.24%
COc1ccc(CNC(=O)Nc2ccc3c(c2)N(C)C(=O)CS3)cc1 | -4.33%
CC(=O)N1CCCSC1=Nc1ccccc1 | 1.84%
CCc1nc(SCC(=O)N2CC(=O)Nc3ccccc32)c2c(C)c(C)sc2n1 | 14.6% (active)
Cc1cccc(NC(=O)C2CCCC2)c1 | 13.7% (active)
CN(C)c1nc(N/N=C\c2ccc(Cl)c([N+](=O)[O-])c2)nc(Nc2ccc(F)cc2)n1 | 3.5%
Cc1ccc(-n2ncc3c(=O)[nH]c(SC(C)C)nc32)cc1 | -6.03%
Cc1ccc(C(=O)Nc2ccc(C(=O)O)cc2)cc1S(=O)(=O)NCc1ccccc1 | -0.6%
Cc1ccccc1CN1C(=O)c2ccccc2Sc2ccc(C(=O)O)cc21 | -2.8%
CCOC(=O)CC(=O)CSc1nc(-c2cccnc2)ccc1C#N | 2.76%
Clc1ccc(-c2nnc(CSc3nnc(-c4cccs4)n3Cc3ccccc3)o2)cc1 | -1.83%
CC(C)Cn1c(-c2csc(C(C)C)c2)n[nH]c1=S | -2.74%

Compound | inhibition
Nc1ncnc(Nc2ccc(S(N)(=O)=O)cc2)n1 | -0.83%
COc1ccc(C(=O)Cc2ccc(F)cc2)c(OC)c1 | 8.08%
Cc1[nH]ccc(=O)c1OCc1c(Cl)cccc1Cl | -3.63%
CC/C(=N/NS(=O)(=O)c1ccc(Cl)cc1)c1ccc(O)cc1 | 2.54%
O=C(O)c1cccc2c1C(=O)c1ccccc1C2=O | -4.06%
CCCCN(CC)CCNC(=O)CN(C)S(=O)(=O)c1ccc2c(c1)c(=O)n(C)c(=O)n2C | 20.9% (active)
CCOC(=O)CSc1nc2ccccc2c(=O)n1CC1CCCC1 | -1.38%
COc1ccc(O)c(/C=N/NC(=S)Nc2cccc(S(=O)(=O)N(C)C)c2)c1 | -8.22%
COc1cc(C2C=C(c3cccs3)Nc3ncnn32)cc(OC)c1OC (stereo not given) | -2.57%
N#Cc1cc(C(=O)c2cc(Cl)ccc2O)cn(CC2CCCO2)c1=O (stereo not given) | 1%
Cc1ccc2c(C(=O)CN3CCOCC3)c(C)[nH]c2c1 | 2.67%
O=C(CN1C(=O)CCC1=O)NNc1ccc2ccccc2c1 | -8.95%
COc1ccc(OCCCC(=O)Nc2cc([N+](=O)[O-])ccc2C)cc1 | 0.05%
O=C(O)C(Cc1ccccc1)N1C(=O)/C(=C/C=C/c2ccco2)SC1=S (stereo not given) | 26.9% (active)
CN(C)c1ccc(/C=C/c2ccc3c4ccccc4ccc3[n+]2-c2ccccc2)cc1 | 41% (active)
CC(C)(C)c1ccc(S(=O)(=O)Nc2ccc(Cc3ccncc3)cc2)cc1 | 0.43%
O=C(NN1C(=O)/C(=C/C=C/c2ccco2)SC1=S)c1ccncc1 | 10.6%
CCOc1ccc(-n2c(C)nnc2SCC(=O)N(CC)CC)cc1 | -6.69%
Cc1nnc(Sc2cc(NCCO)c([N+](=O)[O-])c3nonc23)s1 | 1.7%
Oc1cccc(/C=N/N(Cc2ccccc2)c2ccccc2)c1 | -0.56%
